Where “and” joins values, the source holds several entries; their conditions need not be identical. Equal values may be shown once. Results filed as inconclusive are left out. Calls of active or inactive are those of the source. Calls come from the whole dose curve.

Chain of Peroxisome proliferator-activated receptor delta (Homo sapiens) (Q03181 whole entry, looked up): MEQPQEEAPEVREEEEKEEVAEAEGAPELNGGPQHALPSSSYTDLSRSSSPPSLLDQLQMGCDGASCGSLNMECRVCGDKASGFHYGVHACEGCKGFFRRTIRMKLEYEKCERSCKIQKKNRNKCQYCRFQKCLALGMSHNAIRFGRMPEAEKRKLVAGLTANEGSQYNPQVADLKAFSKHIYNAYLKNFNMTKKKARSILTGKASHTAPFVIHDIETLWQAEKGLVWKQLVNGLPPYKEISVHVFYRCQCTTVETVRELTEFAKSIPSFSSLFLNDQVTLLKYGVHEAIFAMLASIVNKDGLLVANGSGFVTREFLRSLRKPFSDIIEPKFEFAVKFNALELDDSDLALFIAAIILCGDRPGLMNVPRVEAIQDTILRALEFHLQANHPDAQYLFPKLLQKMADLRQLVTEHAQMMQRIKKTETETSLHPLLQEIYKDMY
Chain of Bile acid receptor (Homo sapiens) (Q96RI1 whole entry, looked up): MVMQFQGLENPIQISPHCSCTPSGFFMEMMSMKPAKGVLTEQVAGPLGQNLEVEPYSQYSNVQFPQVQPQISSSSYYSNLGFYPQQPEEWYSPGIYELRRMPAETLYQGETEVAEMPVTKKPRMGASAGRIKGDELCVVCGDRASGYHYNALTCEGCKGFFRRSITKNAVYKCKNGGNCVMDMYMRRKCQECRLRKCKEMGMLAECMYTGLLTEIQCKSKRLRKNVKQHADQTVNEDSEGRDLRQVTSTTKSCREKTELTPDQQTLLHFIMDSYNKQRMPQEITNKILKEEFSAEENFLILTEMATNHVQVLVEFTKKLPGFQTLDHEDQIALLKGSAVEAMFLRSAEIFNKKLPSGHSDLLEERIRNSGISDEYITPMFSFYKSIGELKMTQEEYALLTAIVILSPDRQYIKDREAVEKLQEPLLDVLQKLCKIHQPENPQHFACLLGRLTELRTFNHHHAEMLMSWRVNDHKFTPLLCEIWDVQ

One experiment has as its target Bile acid receptor (Homo sapiens) (UniProt Q96RI1). As to the kind of experiment: qHTS assay for small molecule agonists of farnesoid X receptor signaling (AID 588527).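 Note: 0% = vehicle basal and 100% = reference agonist.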 As to conditions: HEK293T FXR-UAS-bla, beta-lactamase ratio, 16 h; activation: hits give high values. Put shortly: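 FXR-UAS-bla HEK293T, 10% dialyzed FBS; cpds up to 92 uM titration, 16 h 37 C; CCF4 dye 2 h RT; fluorescence. Normalized to chenodeoxycholic acid 100 uM (100%) and DMSO (0%); Hill fit gives EC50, efficacy.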
For `Nc1ccccc1[N+](=O)[O-]`, the activation is -3.44% (inactive).
On to `CCNc1nc(NC(C)CC)nc(OC)n1` (stereo not drawn), for which the activation is -1.27% (inactive).
On to `C[Si]1(C)O[Si](C)(C)O[Si](C)(C)O1`, for which the activation is -0.282% (inactive).
Take `N#CC1(O)CCCCC1`: the activation was -2.07% (inactive).
On to `CNc1nc(=O)n(C2CCC(O)CC2)c(=O)n1C` (stereo not drawn), for which the activation was 2.07% (inactive).
On to `Cn1c(=O)[nH]c(=O)n(C2CCC(O)CC2)c1=O` (stereo not drawn), for which the activation was -4.56% (inactive).
Still for that read-out and setting: the same measure for `CC(=O)Nc1ccc(N)cc1`: 1.67% (inactive).
For the molecule `O=S(=O)(O)c1ccc(N=Nc2c(O)ccc3cc(S(=O)(=O)O)ccc23)cc1`, the activation was -1.3% (inactive).
In the case of `NC(=O)Nc1nc2ccccc2[nH]1`, the activation is -1.18% (inactive).
As for `CCCCOCCOCCOCCCC`, the activation is -0.244% (inactive).
As for `NC=O`, the activation was -0.541% (inactive).
Same read-out and setting: the result for `C=CC(=O)OCCCCCCOC(=O)C=C` reads -0.189% (inactive); that for `Nc1ccc(N=Nc2ccccc2)c(N)c1`, -2.91% (inactive); that for `Cc1cc(C)cc(N)c1`, -1.69% (inactive).
As for `CC(=O)c1c(C)c([N+](=O)[O-])c(C(C)(C)C)c([N+](=O)[O-])c1C`, the activation is 1.55% (inactive).
Take `CN(C)CCCCl`: the activation was -3.17% (inactive).
`CC(=O)OC1CC(C)OC(C)O1` (stereo not drawn): the activation is -3.17% (inactive) and -0.0131% (inactive).
Consider `C=CC(=O)NC(C)C`, for which the activation was -0.191% (inactive).
In the case of `C=CC(=O)OCC[N+](C)(C)C`, the activation is -2.87% (inactive).
With `CCCCC(CC)COS(=O)(=O)O` (stereo not drawn), the activation is 1.45% (inactive).
Still for that read-out and setting: the result for `CCCCCCCOC(=O)c1ccccc1C(=O)OCCCCCCC` reads -0.976% (inactive).
For `C=Cc1ccccc1Cl`, the activation is 0.519% (inactive).
Regarding `O=C(O)CNC(=O)c1ccc([N+](=O)[O-])cc1`, the activation is 1.14% (inactive).
Consider `NC(=S)NNC(N)=S`, for which the activation was 0.327% (inactive) and 1.24% (inactive).
For `CC(/C=C/C=C(C)/C=C/C(=O)O)=C\C=C\C=C(C)\C=C\C=C(C)\C=C\C(=O)O`, the activation is 3.47% (inactive).
`CC(C)CCC[C@@H](C)[C@H]1CC[C@H]2[C@@H]3CC=C4C[C@@H](O)CC[C@]4(C)[C@H]3CC[C@]12C`: the activation was 0.612% (inactive).
For `COC(=O)c1ccc(CNS(C)(=O)=O)cc1S(=O)(=O)NC(=O)Nc1nc(OC)cc(OC)n1`, the activation was -2.61% (inactive).
Turning to `O=[N+]([O-])c1ccc2nc[nH]c2c1`, the activation was -1.7% (inactive).
In the case of `N[C@@H](Cc1ccccc1)C(=O)O`, the activation is 1.47% (inactive).
The same measure, in the same setting: the result for `Cn1sccc1=O` reads 1.01% (inactive).
On to `CC(N)CN` (stereo not drawn), for which the activation is -2.35% (inactive).
On the same count and under the same terms, the result for `CSCCC=O` reads -2.56% (inactive); that for `OC1CCC(C2CCCCC2)CC1` (stereo not drawn), 0.637% (inactive); that for `Cc1ccc(N=Nc2c(O)ccc3ccccc23)c(C)c1`, -0.864% (inactive).
For the molecule `CCCCOCCOCCOC(=O)CCCCC(=O)OCCOCCOCCCC`, the activation was 3.42% (inactive).
On the same count and under the same terms, the same measure for `CC(C)c1cccc(C(C)C)c1`: -1.96% (inactive); for `O=S(=O)(O)c1cc(S(=O)(=O)O)c2c(N=Nc3ccccc3)c(O)ccc2c1`: 2.46% (inactive); for `CCCCCCCCC1CO1` (stereo not drawn): 0.755% (inactive).
Turning to `C=CC(=O)CC`, the activation is 3.81% (inactive).

For the next experiment, the target named is Peroxisome proliferator-activated receptor delta (Homo sapiens) (UniProt Q03181). Nature of the experiment: qHTS assay for small molecule agonists of peroxisome proliferator-activated receptor delta signaling (AID 588534).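 Note: 0% = DMSO basal wells and 100% = positive control agonist at 10 µM.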 As to conditions: HEK293T PPARdelta-UAS-bla, beta-lactamase ratio, 18 h; series mostly up to 76.7 µM; activation: at the top concentration. Put shortly:
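Cells carrying a PPAR-delta beta-lactamase reporter were treated with compounds for 18 h at 37 °C in agonist mode. CCF4 fluorescence was read after 2 h; EC50 and efficacy from Hill fits.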
As for `Nc1ccccc1[N+](=O)[O-]`, the “activation” value was 0.75% (inactive).
`CCNc1nc(NC(C)CC)nc(OC)n1` (stereo not drawn): the “activation” value is 2.19% (inactive).
As to `C[Si]1(C)O[Si](C)(C)O[Si](C)(C)O1`, the “activation” value is -3.5% (inactive).
Same read-out and setting: the result for `N#CC1(O)CCCCC1` reads 0.876% (inactive); that for `CNc1nc(=O)n(C2CCC(O)CC2)c(=O)n1C` (stereo not drawn), 1.38% (inactive).
Still for that read-out and setting: the result for `Cn1c(=O)[nH]c(=O)n(C2CCC(O)CC2)c1=O` (stereo not drawn) reads 0.347% (inactive); that for `CC(=O)Nc1ccc(N)cc1`, 1.19% (inactive).
On the same count and under the same terms, the same measure for `O=S(=O)(O)c1ccc(N=Nc2c(O)ccc3cc(S(=O)(=O)O)ccc23)cc1`: 0.948% (inactive).
For `NC(=O)Nc1nc2ccccc2[nH]1`, the “activation” value is 2.79% (inactive).
For the molecule `CCCCOCCOCCOCCCC`, the “activation” value is 10.6% (inactive).
Regarding `NC=O`, the “activation” value is 6.98% (inactive).
Consider `C=CC(=O)OCCCCCCOC(=O)C=C`, for which the result was inactive.
With `Nc1ccc(N=Nc2ccccc2)c(N)c1`, the “activation” value is -8.6% (inactive).
As for `Cc1cc(C)cc(N)c1`, the “activation” value is -5.76% (inactive).
In the case of `CC(=O)c1c(C)c([N+](=O)[O-])c(C(C)(C)C)c([N+](=O)[O-])c1C`, the “activation” value is 8.92% (inactive).
On the same count and under the same terms, the same measure for `CN(C)CCCCl`: 4.97% (inactive); for `CC(=O)OC1CC(C)OC(C)O1` (stereo not drawn): 0.841% (inactive); for `C=CC(=O)NC(C)C`: 1.88% (inactive).
On to `C=CC(=O)OCC[N+](C)(C)C`, for which the “activation” value is -4.55% (inactive).
As to `CCCCC(CC)COS(=O)(=O)O` (stereo not drawn), the “activation” value is 9.13% (inactive).
Regarding `CCCCCCCOC(=O)c1ccccc1C(=O)OCCCCCCC`, the “activation” value was 1.7% (inactive).
For the molecule `C=Cc1ccccc1Cl`, the “activation” value is -1.75% (inactive).
Regarding `O=C(O)CNC(=O)c1ccc([N+](=O)[O-])cc1`, the “activation” value was -0.404% (inactive).
With `NC(=S)NNC(N)=S`, the outcome was inactive.
Regarding `CC(/C=C/C=C(C)/C=C/C(=O)O)=C\C=C\C=C(C)\C=C\C=C(C)\C=C\C(=O)O`, the “activation” value is -9.87% (inactive).
For `CC(C)CCC[C@@H](C)[C@H]1CC[C@H]2[C@@H]3CC=C4C[C@@H](O)CC[C@]4(C)[C@H]3CC[C@]12C`, the “activation” value is -6.63% (inactive).
With `COC(=O)c1ccc(CNS(C)(=O)=O)cc1S(=O)(=O)NC(=O)Nc1nc(OC)cc(OC)n1`, the “activation” value is -8.83% (inactive).
For `O=[N+]([O-])c1ccc2nc[nH]c2c1`, the “activation” value is 11.3% (inactive).
As to `N[C@@H](Cc1ccccc1)C(=O)O`, the “activation” value was -1.24% (inactive).
`Cn1sccc1=O`: the “activation” value was -1.8% (inactive).
`CC(N)CN` (stereo not drawn): the “activation” value is 3.86% (inactive).
As for `CSCCC=O`, the “activation” value was -1.86% (inactive).
Take `OC1CCC(C2CCCCC2)CC1` (stereo not drawn): the “activation” value is 0.301% (inactive).
As for `Cc1ccc(N=Nc2c(O)ccc3ccccc23)c(C)c1`, the “activation” value was -3.73% (inactive).
With `CCCCOCCOCCOC(=O)CCCCC(=O)OCCOCCOCCCC`, the “activation” value is 0.957% (inactive).
For `CC(C)c1cccc(C(C)C)c1`, the “activation” value was -1.79% (inactive).
For `O=S(=O)(O)c1cc(S(=O)(=O)O)c2c(N=Nc3ccccc3)c(O)ccc2c1`, the “activation” value was 1.29% (inactive).
On to `CCCCCCCCC1CO1` (stereo not drawn), for which the “activation” value is 6.12% (inactive).
For `C=CC(=O)CC`, the “activation” value is 4.28% (inactive).

(Values after PubChem BioAssay (NCATS).)
